# Measurements: PubChem BioAssay AID434973 (Sanford-Burnham Center for Chemical Genomics, 2010)
# Hit rate of the full screen: of about 330,000 compounds, about 4,900 (1.5%) were called active. The list comes from a sample in which actives are over-represented; it also holds similar structures and randomly drawn compounds. A number with no mark means an inactive call.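 Rule for the calls: active = inhibition above about 50% at the single test dose (limit read from the data); inactive = the rest.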
# Molecular target: Sentrin-specific protease 7 (Homo sapiens) (UniProt Q9BQF6)
# Experiment: blockers of human SENP7 peptidase activity – biochemical, luminescence, uHTS, primary screen (AID 434973);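 note: plate controls were DMSO with enzyme for no effect and no enzyme buffer wells for full effect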
# Conditions: recombinant SENP7, Z-RLRGG-aminoluciferin luminescence, 40 min; at 5 µM; active compounds read high
row,SMILES,inhibition
1,CC(NC(=O)Nc1cccc([N+](=O)[O-])c1)c1ccc2c(c1)OCO2 (centres undefined),3.89%
2,O=C(CN1CCOCC1)N1CCCc2c1c(=O)oc1ccc(OCc3ccccc3)cc21,4.73%
3,COC(=O)Cc1csc(/N=C/c2c(O)n(-c3cccc(C(F)(F)F)c3)c(=O)c3ccccc23)n1,-1.46%
4,Cc1noc(C)c1COc1ccc(C(=O)NCCOc2ccccc2)cc1,-6.96%
5,CSc1cccc(NC(=O)CSc2ccccc2)c1,4.87%
6,O=C(O)c1cccc(N=NN2CCCCCC2)c1,77.8% (active)
7,COc1ccc(NC(=O)NN2CCN(C)CC2)c(OC)c1,0.214%
8,Cc1cc(C)nc(SCc2cn3c(C)cc(C)nc3n2)n1,3.49%
9,O=C(Nc1cccc(C(=O)N2CCCC2)c1)c1ccccc1,-13%
10,Cc1ccc(NC(=O)CN(C)CC(=O)Nc2cccc(F)c2)cc1[N+](=O)[O-],-3.97%
11,COc1ccccc1C1CCN(C(=S)Nc2ccc(Br)cc2)CC1,5.73%
12,N#CCCN(C(=O)COC(=O)c1ccc2c(c1)OCCO2)c1ccccc1,3.84%
13,CC(C)(C)c1ccc(NC(=O)NCc2ccco2)cc1,90.7% (active)
14,COc1ccc(-c2cn3ccsc3n2)cc1,58.5% (active)
15,CCN1C(=O)c2cccc3c(S(=O)(=O)Nc4ccccc4O)ccc1c23,11.4%
16,Cc1ccc(S(=O)(=O)N2CCN(C(=O)c3ccc(-n4cncn4)c([N+](=O)[O-])c3)CC2)cc1,0.142%
17,COC(=O)c1ccc(/C=C/c2c(-c3ccc(OC)cc3)sc3ccccc23)cc1,3.42%
18,O=C(OCc1ccccc1F)c1ccc2c(c1)OCCO2,84.2% (active)
19,CC1CCCCC1NC(=O)COC(=O)Cc1ccc(Br)cc1 (centres undefined),0.5%
20,Cc1ccc(CSc2nsc(C)c2C#N)cc1,-2.96%
21,O=C(NC(=O)c1ccccc1)Nc1ccccc1O,55.8% (active)
22,CCCn1c(=O)c2c(C(F)(F)F)cc(-c3cccs3)nc2n(CCC)c1=O,3.7%
23,CC(=O)c1ccc(NC(=O)c2ccc3c(Cl)c4c(nc3c2)CCCC4)cc1,-3.44%
24,CCc1ccc(C(=O)COC(=O)c2ccco2)cc1,68.9% (active)
25,Cc1ncc(CC(=O)n2cc(C(=O)c3cc(Cl)ccc3O)cn2)s1,0.896%

row,SMILES,inhibition
1,CCCCCc1ccc(-c2cn(Cc3ccc4ccccc4c3)nn2)cc1,-7.9%
2,COc1ccc2nc(Nc3nc4cc5c(cc4s3)OCCO5)sc2c1,52.6% (active)
3,CCN(CC)c1ccc(/C=N/NC(=O)CNC(=O)c2cccs2)cc1,2.87%
4,O=C(NCCC1=CCCCC1)c1ccc(-n2cncn2)cc1,-9.22%
5,O=S(=O)(Nc1ccc2nc(N3CCOCC3)sc2c1)c1ccccc1,-7.76%
6,C=CCNC(=O)c1cc(-c2ccccc2O)on1,-13.1%
7,O=C(O)c1cc2ccccc2c(=O)s1,-3.56%
8,Cn1c(N)c(C(=O)COC(=O)C23CC4CC(CC(C4)C2)C3)c(=O)n(C)c1=O,-1.02%
9,CN(C)c1ccc(-c2nnc(-c3cccnc3)o2)cc1,8.14%
10,O=C(Nc1nnc(C2CC2)s1)c1ccccn1,57.4% (active)
11,Cc1cc(C)cc(NC(=O)N2CCCCCCC2)c1,0.706%
12,COC(=O)[C@H](CC(C)C)NC(=O)N1CCCCC1C (some centres undefined),1.79%
13,O=C(Nc1nnc(Cc2ccccc2)s1)c1cnccn1,3.97%
14,O=C(Nc1ccc(C2CC2(Cl)Cl)cc1)c1cccc([N+](=O)[O-])c1 (centres undefined),54.2% (active)
15,O=c1ccnc(Nc2ccc(Cl)cc2)[nH]1,3.66%
16,CCCc1nc2ccccc2c(=O)n1/N=C/c1ccc(O)c(O)c1,-1.91%
17,CCCC(=O)N(CCN1CCOCC1)c1nc2ccc(OCC)cc2s1,28.1%
18,CN(C)CCCN(C(=O)c1ccc(S(=O)(=O)N2CCCCCC2)cc1)c1nc2cc3c(cc2s1)OCCO3,4.88%
19,O=c1c2cc(-c3ccccc3)sc2nc2n1N=C(c1cccs1)CS2,74.3% (active)
20,CCCCC(CC)C(=O)Nc1ccc(Cl)cn1 (centres undefined),-1.33%
21,COC(=O)C1=C(C)N(c2ccc(C)cc2)/C(=C/c2ccc(O)cc2)C1=O,8.14%
22,Cc1ccc(Nc2nc(Cl)c(C=O)s2)cc1,52.6% (active)
23,COc1ccccc1OCC(=O)O/N=C(\N)c1ccccn1,7.18%
24,Cc1cc(Nc2ccc(Br)cc2)nc2ccccc12,0.988%
25,CCOc1cc(/C=C/c2nc3ccccc3c(=O)[nH]2)cc(Br)c1OC,-1.26%

row,SMILES,inhibition
1,O=C(OCC(=O)N1CCOCC1)c1ccc2ccccc2c1,4.44%
2,Cn1c(Nc2cccc(Cl)c2)nc2ccccc21,4.17%
3,CC(=O)Nc1ccccc1NC(=O)c1cc(C)cc(C)c1,2.28%
4,Clc1ccc2nc(CSc3ccccc3)cn2c1,66.1% (active)
5,Nc1nonc1-n1nnc(C(=O)N/N=C/c2ccc(Cl)cc2)c1-c1ccc2c(c1)OCO2,-3.14%
6,CCOC(=O)c1cnc2c(c(C)nn2CC)c1Cl,-8.37%
7,CCCc1cc(=O)oc2c(C)c(OCC(=O)N3CCC(C(=O)O)CC3)ccc12,-6.34%
8,O=C(CN1C(=O)NC2(CCCCCC2)C1=O)NCc1cccs1,3.72%
9,Cc1ccc2[nH]cc(CCNC(=O)C3CCCCC3)c2c1,5.37%
10,CCCn1c(CCNc2nc(-c3ccc(OC)cc3)cs2)nc2ccccc21,0.961%
11,O=C1Nc2cc(C(=O)N3CCN(c4ccc(F)cc4)CC3)ccc2NC1CSCc1cccc(F)c1 (centres undefined),8.91%
12,COc1ccc(C(=O)N2CCN(c3ncccn3)CC2)cc1S(=O)(=O)N1CCOCC1,0.314%
13,CC(NC(=O)COC(=O)c1ccc2ccccc2n1)c1ccccc1 (centres undefined),-1.7%
14,O=C(NC(Nc1nc2ccc([N+](=O)[O-])cc2s1)(C(F)(F)F)C(F)(F)F)c1ccccc1,3.23%
15,CN(C)c1nnnn1-c1ccc(Cl)cc1,-4.93%
16,Cc1ccnc(-n2sc3ccccc3c2=O)n1,-5.5%
17,O=C(OCc1ccc([N+](=O)[O-])cc1)C1CC(=O)N(Cc2ccccc2Cl)C1 (centres undefined),2.69%
18,Cc1ncc(CO)c(/C=N/NC(=O)c2cccc(S(=O)(=O)N3CCCC3)c2)c1O,-7.56%
19,COc1ccc(C(=O)Nc2cc(C)c(NC(=O)c3ccccc3OC)cn2)cc1,9.47%
20,Cc1ccccc1N1CC(c2nc3ccccc3[nH]2)CC1=O (centres undefined),4.87%
21,Cc1ccc(C(=O)N/C(=C/c2cccnc2)C(=O)O)cc1,-9.12%
22,O=C(Nc1ccc(C(=O)O)c(O)c1)c1ccccc1,85.1% (active)
23,CC12CN(Cc3ccccc3)CC(C)(CN(Cc3ccccc3)C1)C2=NO,-9.93%
24,CCNC(=O)N1CCCC(C(=O)c2ccc(-c3ccccc3)cc2)C1 (centres undefined),3.16%
25,Cn1c(=O)c2c(ncn2CC(=O)N/N=C/c2cn[nH]c2-c2ccc(F)cc2)n(C)c1=O,1.2%

row,SMILES,inhibition
1,Cc1[nH]n(C)c(=O)c1N=Nc1ccc(S(C)(=O)=O)cc1,0%
2,COCCn1c(SC(C)C(=O)NC2CC2)nnc1-c1cccc(C)c1 (centres undefined),1.39%
3,CNC(=S)N/N=C/c1ccc(N2CCOCC2)s1,12.6%
4,COc1ccc(/C=C/c2noc(-c3ccccc3OC(C)=O)n2)cc1,87.9% (active)
5,Cc1sc(NC(=O)c2ccc3ncsc3c2)c(C(N)=O)c1C,77.9% (active)
6,CC(OC(=O)c1ccc2ccccc2n1)C(=O)c1ccccc1 (centres undefined),55.8% (active)
7,CCNC(=S)N1CCN(CCN=CC2=C(O)CC(C)(C)CC2=O)CC1,-0.44%
8,Cc1ccsc1C(=O)OCC(=O)c1cc(C)n(CC2CCCO2)c1C (centres undefined),94.5% (active)
9,CSc1ccc(/C=N\NC(=O)CC(=O)NC(C)C)cc1,4.98%
10,O=C(Nc1ccccc1)c1ccc2c(c1)OCCCO2,90.7% (active)
11,Cc1cccc(OCC(=O)Nc2ccc(NC(=O)c3ccco3)c(C)c2)c1,7.42%
12,COC(=O)c1ccc(S(=O)(=O)N(CCO)Cc2ccccc2)n1C,1.52%
13,COc1cccc(NC(=O)CN(C)CC(=O)Nc2ccc3c(c2)CCC3)c1,10.1%
14,CC(C)C(=O)Nc1ccc(C(=O)NNC(=O)c2cccs2)cc1,-0.683%
15,Cc1ccc(S(=O)(=O)N2CCOCC2)cc1NC(=O)CSc1nnc(N)s1,-5.72%
16,COc1ccc(Cc2nnc(SCC(=O)c3cccc([N+](=O)[O-])c3)n2C)cc1,73.6% (active)
17,COc1cc2ccccc2cc1C(=O)Nc1nc(C)c(C(C)=O)s1,-4.32%
18,CC(C)Cc1ccc(S(=O)(=O)N2CCN(C(=O)c3ccco3)CC2)cc1,3.59%
19,CCOc1ccc(Oc2nc(C)cc(OC)n2)nn1,-1.32%
20,CC(=O)Nc1ccc(S(=O)(=O)NCC2CCC(C(=O)NCCc3ccccc3)CC2)cc1 (centres undefined),2.3%
21,Cc1ccccc1C(=O)N1CCN(c2ccc(NC(=O)c3cccs3)cc2)CC1,-2.29%
22,CCn1ccnc1CN(C)C(=O)c1cc(COc2ccc(Cl)cc2OC)on1,5.22%
23,O=C(O)C1=CCCN(CCON=C(c2ccccc2)c2ccccc2)C1,1.76%
24,O=C(O[C@H]1[C@H](Cc2ccccc2)NS(=O)(=O)[C@H]2C[C@@H]3C=C[C@]12O3)c1ccc([N+](=O)[O-])cc1,7.73%
